Structures can show the parent of a compound that is named as a salt. ± gives the standard deviation of the averaged measurements.

Results on 38 compounds are retold here after the supplement of paper PMC4894684.

This assay concerns Toxoplasma gondii RH (in HFF). The assay is described as follows: parasite growth relative to the screen mean (all compounds = 100%); higher = less inhibition of parasite growth. The settings on record: 5 µM; 72 h; oxygen 21 %. The method, boiled down:
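RH β-Gal–GFP Toxoplasma at MOI 1:5 was used to infect confluent human foreskin fibroblasts in 96-well plates within 2 h of pin-transferring compounds to 5 µM final. After 72 h at 21% O2, parasite number was determined by CPRG β-Gal assay against standard curves on the same plate. Growth is relative to the screen mean and averaged over two screens, with all compounds = 100%.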
`COc1cc2c(Nc3ccc(NC(=O)c4ccccc4)cc3)ncnc2cc1OCCCN1CCOCC1` gave a parasite growth of 17.4 ± 8.7%.
Turning to `Cc1ccc(/C=N/NC(=O)c2ccccc2Oc2ccccc2)o1`, the parasite growth came to 72.7 ± 4.9%.
The compound `N#CC(=C(/N)Sc1ccccc1N)/C(C#N)=C(/N)Sc1ccccc1N` registered a parasite growth of 197 ± 14%.
Compound `COc1ccc2[nH]c(C(=O)c3ccccc3)cc2c1` gave a parasite growth of 38.5 ± 2.6%.
With `CC(C)NC[C@H](O)COc1cccc2[nH]ccc12` [(S)-(-)-Pindolol], the parasite growth came out at 127 ± 20%.
On to `Cc1ccc(C(=O)Cn2c3c(sc2=N)CCCC3)cc1` [Pifithrin- α hydrobromide], for which the parasite growth turned out to be 130 ± 1.9%.
The compound `O=C1Nc2ccc(I)cc2/C1=C/c1cc(Br)c(O)c(Br)c1` came in with a parasite growth of 114 ± 18%.
The compound `CN1[C@@H](CC(=O)c2ccccc2)CCC[C@H]1C[C@H](O)c1ccccc1` [Lobeline hydrochloride] gave a parasite growth of 179 ± 40%.
Consider `Cc1noc(NS(=O)(=O)c2ccc(N)cc2)c1C` [Sulfisoxazole], for which the parasite growth stood at 108 ± 1.1%.
In the case of `CNCCCC12CCC(c3ccccc31)c1ccccc12` [Maprotiline hydrochloride], the parasite growth is 54.1 ± 17%.
`Nc1ncnc2n[nH]c(Nc3ccc(F)cc3)c12` displayed a parasite growth of 94.4 ± 26%.
In the case of `Cc1ccccc1N1CCN(S(=O)(=O)C[C@]23CC[C@H](C[C@@H]2NC(=O)[C@@H](N)CCS(C)(=O)=O)C3(C)C)CC1` [L-368,899 hydrochloride] it was 161 ± 16%; in that of `CSc1cc2c(cc1C(F)(F)F)N(C(=O)Nc1cccnc1)CC2`, 122 ± 30%.
Turning to `Cc1ccc(S(=O)(=O)/C=C/C#N)cc1`, the parasite growth is 135 ± 27%.
Turning to `CC1(C)C[C@@H]1C(=O)N/C(=C\CCCCSC[C@H](N)C(=O)O)C(=O)O` [Cilastatin sodium], the parasite growth stood at 117 ± 14%.
`CS(=O)(=O)c1ccc(-c2cc(Br)sc2-c2ccc(F)cc2)cc1` came in with a parasite growth of 47.5 ± 14%.
`CN(C)CCCn1cc(C2=C(c3c[nH]c4ccccc34)C(=O)NC2=O)c2ccccc21` came in with a parasite growth of less than 0%.
As to `CCCCC[C@H](O)/C=C/[C@H]1[C@H](O)CC(=O)[C@@H]1C/C=C\CCCC(=O)O` [Prostaglandin E2], the parasite growth was 122 ± 1.1%.
With `CNS(=O)(=O)Cc1ccc2[nH]cc(CCN(C)C)c2c1` [Sumatriptan succinate], the parasite growth was 76.2 ± 11%.
Under `COc1ccc(-c2nc(-c3ccc(-c4cccc(Cl)c4)o3)[nH]c2-c2ccc(OC)cc2)cc1` [Neurodazine] stands 120 ± 28%.
`COC(=O)C1=C(C)NC(C)=C(C(=O)OC)C1c1ccccc1[N+](=O)[O-]` [Nifedipine] showed a parasite growth of 110 ± 36%.
As for `CNC(=O)[C@H]1O[C@@H](n2cnc3c(NCc4cccc(I)c4)ncnc32)[C@H](O)[C@@H]1O`, the parasite growth was found to be 117 ± 14%.
The compound `CC(C)Oc1cccc(-n2c(CCc3c[nH]c4ccc(Br)cc34)nc3ccccc3c2=O)c1` returned a parasite growth of 55.84 ± 0.023%.
The compound `N[C@@H](CSC(c1ccccc1)(c1ccccc1)c1ccccc1)C(=O)O` [S-Trityl-L-cysteine] displayed a parasite growth of 118 ± 8.6%.
The compound `c1ccc(CN(CC2=NCCN2)c2ccccc2)cc1` [Antazoline hydrochloride] had a parasite growth of 114 ± 25%.
As to `CC1(COc2ccc(CC3SC(=O)NC3=O)cc2)CCCCC1` (stereo not drawn) [Ciglitazone], the parasite growth stood at 100 ± 22%.
In turn, `CCN(CC)CCCC(C)Nc1nc(C)cc(Nc2ccc3nc(C)cc(N)c3c2)n1` (stereo not drawn) yielded a parasite growth of 127 ± 2.7%.
On to `NC(C(=O)O)c1cc(O)cc(O)c1` (racemic), for which the parasite growth was determined as 142 ± 15%.
In turn, `O=C(NCCN1CCCCC1)c1ccc(I)cc1` [N-[2-(Piperidinylamino)ethyl]-4-iodobenzamide] yielded a parasite growth of 118 ± 12%.
`Cc1c(C(=O)NN2CCOCC2)nn(-c2ccc(Cl)cc2Cl)c1-c1ccc(I)cc1` yielded a parasite growth of 88.1 ± 20%.
As for `CC(C)NCC(O)COc1ccc(COCCOC(C)C)cc1` (racemic) [(±)-Bisoprolol hemifumarate], the parasite growth stood at 77.7 ± 0.94%.
In the case of `N#Cc1c(O)c2c(-c3ccc(-c4ccccc4O)cc3)csc2[nH]c1=O` it was 131 ± 14%.
Compound `COc1cccc2c1C(=O)c1c(O)c3c(c(O)c1C2=O)C[C@@](O)(C(C)=O)C[C@@H]3O[C@H]1C[C@H](N)[C@H](O)[C@H](C)O1` [Daunorubicin hydrochloride] registered a parasite growth of less than 0%.
For the compound `CC1(c2ccccc2)OC(C(=O)O)=CC1=O` (stereo not drawn) [Acifran], the parasite growth was determined as 114 ± 2.4%.
In the case of `O=C(O)C1=CCCNC1` [Guvacine hydrochloride] it was 132.34 ± 0.044%.
The compound `COc1cc2c(CCNC(C)=O)c[nH]c2cc1Cl` [6-Chloromelatonin] came in with a parasite growth of 131 ± 24%.
Under `OC(CN1CCN(c2cccc(Cl)c2)CC1)C(c1ccccc1)c1ccccc1` (stereo not drawn) stands 147 ± 28%; under `Cc1c(C(=O)NC2CCCCC2)sc2nc3ccc(N)cc3n12`, 183 ± 33%.
